Several values for one entry are separate records, joined by “and”; a condition that tells them apart may be missing. Equal values may be shown once. Unmarked numbers belong to inactive results. Records with an inconclusive call do not appear. Entries that show only a call come without a potency. Activity calls are given as the source filed them. Unless noted, calls follow the shape of the dose curve; as a rule, active = well fitted curve in the direction sought with a large enough effect; inconclusive = small, poorly fitted or top-dose-only effect, or another doubt; inactive = no such curve, though single readings can be large; an effect the other way counts as inactive or inconclusive.
Columns and labels:
[1] = biological target: Arylsulfatase A (Homo sapiens) (UniProt P15289); test: qHTS screen for enhancers of Arylsulfatase A (ASA1): LOPAC Validation Assay (AID 720538); also: potency is read from the fitted curve at half-maximal effect
Chain of Arylsulfatase A (Homo sapiens) (P15289 whole entry, looked up): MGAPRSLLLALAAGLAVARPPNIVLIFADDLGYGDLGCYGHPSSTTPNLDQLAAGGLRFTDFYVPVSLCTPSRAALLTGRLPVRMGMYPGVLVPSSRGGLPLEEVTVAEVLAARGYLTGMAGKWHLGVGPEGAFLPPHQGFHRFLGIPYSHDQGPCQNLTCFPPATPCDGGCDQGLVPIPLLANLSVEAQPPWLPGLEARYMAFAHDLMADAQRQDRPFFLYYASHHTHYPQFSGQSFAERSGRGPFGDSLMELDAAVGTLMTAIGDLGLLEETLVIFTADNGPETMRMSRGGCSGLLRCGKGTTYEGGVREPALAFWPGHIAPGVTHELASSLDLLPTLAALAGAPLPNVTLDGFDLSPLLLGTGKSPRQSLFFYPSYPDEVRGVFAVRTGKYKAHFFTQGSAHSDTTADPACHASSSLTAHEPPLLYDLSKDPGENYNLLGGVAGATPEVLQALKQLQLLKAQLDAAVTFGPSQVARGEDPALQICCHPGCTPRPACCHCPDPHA
Procedure, shortened: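 First, ASA-I179S fibroblasts from an MLD patient adhered for 6 hrs. Next, compounds were added for 48h. Then pNCS substrate (0.5mM final) with lysis buffer reacted 14h at room temperature before NaOH stop and fluorescence measurement.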

[2] = qHTS for compounds that reverse cellular toxicity of Amyloid beta (A-beta) peptide in yeast: LOPAC Validation Assay (AID 720559); conditions: Potency: rescue of growth toxicity
Procedure, shortened: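 Activity is expressed relative to DMSO and an equimolar ferric chloride/clioquinol mix. Compounds were pinned into medium with A-beta-expressing yeast, grown 48 hr at 30 C, then read by absorbance at 600 nm.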

[3] = qHTS for Activators of Parkin Expression: LOPAC Validation Assay (NLuc Reporter) (AID 720572)
Procedure, shortened: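 Compound effects on Parkin promoter activity were measured as NanoLuc luminescence after 24 h at 37 C. The neuronal reporter line also carried FLuc, which was read first. LOPAC compounds were tested at 7 concentrations, with normalization to DMSO (0%) and positive control (100%).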

[4] = biological target: T1, Hexokinase-4 (Homo sapiens) + Glucokinase regulatory protein (Homo sapiens) (UniProt P35557+Q14397); test: qHTS assay for inhibitors of recombinant human GCK-GKRP interaction: Diaphorase-coupled assay (AID 743205)
T1 sequence (P35557 whole entry, looked up): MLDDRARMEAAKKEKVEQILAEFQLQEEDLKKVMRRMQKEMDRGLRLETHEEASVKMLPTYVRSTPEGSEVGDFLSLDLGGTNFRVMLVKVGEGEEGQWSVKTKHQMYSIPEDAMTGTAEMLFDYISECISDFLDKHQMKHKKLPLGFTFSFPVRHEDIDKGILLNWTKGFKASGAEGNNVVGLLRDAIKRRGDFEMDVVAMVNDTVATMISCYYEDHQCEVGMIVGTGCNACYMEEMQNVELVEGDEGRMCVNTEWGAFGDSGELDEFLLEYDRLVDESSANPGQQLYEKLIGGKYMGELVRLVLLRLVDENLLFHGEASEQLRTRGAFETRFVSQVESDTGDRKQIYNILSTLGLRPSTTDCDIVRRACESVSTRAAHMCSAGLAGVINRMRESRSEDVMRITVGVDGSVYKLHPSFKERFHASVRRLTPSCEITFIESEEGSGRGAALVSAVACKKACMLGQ
T1 sequence (Q14397 whole entry, looked up): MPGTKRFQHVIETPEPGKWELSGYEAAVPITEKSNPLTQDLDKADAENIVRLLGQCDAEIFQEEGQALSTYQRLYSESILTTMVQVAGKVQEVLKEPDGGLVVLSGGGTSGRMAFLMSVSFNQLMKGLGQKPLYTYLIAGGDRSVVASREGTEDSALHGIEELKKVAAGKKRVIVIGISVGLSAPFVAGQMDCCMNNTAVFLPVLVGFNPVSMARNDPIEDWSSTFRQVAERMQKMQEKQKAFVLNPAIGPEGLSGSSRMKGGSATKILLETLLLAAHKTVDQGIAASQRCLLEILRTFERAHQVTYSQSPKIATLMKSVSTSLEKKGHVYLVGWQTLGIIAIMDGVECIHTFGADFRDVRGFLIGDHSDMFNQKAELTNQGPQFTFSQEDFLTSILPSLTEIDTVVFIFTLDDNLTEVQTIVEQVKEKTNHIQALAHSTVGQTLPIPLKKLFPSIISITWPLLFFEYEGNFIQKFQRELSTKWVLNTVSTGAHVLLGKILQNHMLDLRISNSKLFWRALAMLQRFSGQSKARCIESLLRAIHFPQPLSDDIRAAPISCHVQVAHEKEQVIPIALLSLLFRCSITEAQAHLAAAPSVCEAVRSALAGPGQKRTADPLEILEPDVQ
Procedure, shortened: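 Inhibitors of the GCK–GKRP complex relieve GKRP suppression of GCK, detected through a G6PDH–diaphorase cascade reducing resazurin. Human GST-GCK and FLAG-GKRP are used at 10 nM with 5 mM glucose and 0.4 mM ATP.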

[5] = biological target: T1, Hexokinase-4 (Homo sapiens) + Glucokinase regulatory protein (Homo sapiens); test: qHTS assay for inhibitors of recombinant human GCK-GKRP interaction: ADP-Glo assay (AID 743206); also: potency is read from the fitted curve at half-maximal effect
Procedure, shortened: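 Pin-transferred compounds meet a 15 nM GST-GCK/15 nM FLAG-GKRP/2 uM S6P mix (dispense concentrations). ATP is then added to 0.4 mM final with 5 mM glucose, and the reaction runs 60 min at room temperature. ADP is quantified luminescently.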

[6] = biological target: T1, Hexokinase-4 (Homo sapiens) + Glucokinase regulatory protein (Homo sapiens); test: qHTS assay for inhibitors of recombinant human GCK-GKRP interaction: HTRF assay (AID 743207)
Procedure, shortened: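 Steps: dispense GCK–GKRP complex (5 nM each, GST- and FLAG-tagged) with 2 uM S6P; pin in compounds; add XL665/Eu-cryptate-labelled antibodies; incubate 60 min at room temperature; read time-resolved FRET at 665 and 615 nm.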

[7] = qHTS Assay for Identifying Gametocytocidal Compounds (AID 743244); also: potency is read from the fitted curve at half-maximal effect;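 as to max response: actives lower the fluorescent signal which means gametocytes are killed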; conditions: P. falciparum 3D7 stage III-V gametocytes, alamarBlue, 72 h; max response: hits give low values
Procedure, shortened: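 Stage III-V P. falciparum 3D7 gametocytes, 20,000 per well, were exposed to compounds for 72 h at 37C, 5% CO2. AlamarBlue was then added for 24 h and viability was read as fluorescence at Ex 525/Em 598 nm.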

[8] = qHTS for Activators of Parkin Expression: LOPAC Validation Assay (FLuc Reporter) (AID 720573)
Procedure, shortened: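 A neuronal cell line harbouring FLuc and NLuc reporters behind the Parkin promoter was exposed to compounds for 24 h. Firefly luciferase signal, measured after 10 min with detection reagent, was scaled to DMSO and positive-control wells.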

[9] = qHTS assay for small molecule agonists of the antioxidant response element (ARE) signaling pathway measured by Nrf2-dependant transcriptional activity (AID 720636; active = well fitted curve in the direction sought with a large enough effect in the repeat runs; an effect the other way counts as inactive or inconclusive; also: potency is read from the fitted curve at half-maximal effect)
Procedure, shortened: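 ARE-luc HepG2 cells carrying an Nrf2-responsive luciferase reporter were plated in medium with 1% dialyzed FBS, left 6 hr at 37 C to attach, then exposed to compound for 16 hr. Luciferase luminescence was read after ONE-Glo addition.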

[10] = qHTS assay for small molecule agonists of the antioxidant response element (ARE) signaling pathway measured by Nrf2-dependant transcriptional activity - cell viability counter screen (AID 720653; active = well fitted curve in the direction sought with a large enough effect in the repeat runs; an effect the other way counts as inactive or inconclusive); conditions: ARE-bla HepG2 viability, CellTiter-Glo ATP luminescence, 16 h; max response: hits give low values
Procedure, shortened: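 Cytotoxicity counter screen: intracellular ATP quantified by CellTiter-Glo luminescence in the same ARE-bla HepG2 plates, after 16 h compound exposure and a 2 h beta-lactamase substrate step.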

Structure (SMILES)	Potency [1]	Potency [2]	Potency [3]	outcome [4]	Potency [5]	Potency [6]	max response [7]	Potency [8]	Potency [9]	max response [10]	Potency [7]
O=C1NC(=O)/C(=C/c2ccc(-c3ccc(F)cc3O)o2)S1	inactive	inactive	inactive	inactive	inactive	inactive	-4.42%	–	–	–	–
CN1CCC[C@H]1c1cccnc1	–	inactive	inactive	inactive	inactive	inactive	–	inactive	inactive	-4.29% and -4.16%	–
Cc1ccc(O)c(N=Nc2ccccc2)n1	inactive	inactive	inactive	inactive	inactive	inactive	–	–	–	–	2510 nM (active)
O=C(Nc1ccccc1)c1cc([N+](=O)[O-])ccc1Cl	–	inactive	inactive	inactive	inactive	inactive	-5.62%	inactive	3060 nM (active)	-18.4%	–
O=C(O)c1cc(=O)c2ccccc2[nH]1	inactive	inactive	inactive	inactive	inactive	inactive	-5.82%	–	–	–	–
O=C1C(SCCO)=C(SCCO)C(=O)c2ccccc21	inactive	inactive	inactive	inactive	inactive	–	–	inactive	–	–	1410 nM (active)
CN=c1nc(-c2ccccc2)n(-c2ccccc2)s1	–	inactive	inactive	inactive	inactive	inactive	–	inactive	–	–	–
COc1cccc(C(=O)NCCN2CCN(c3ccc(Cl)cc3)CC2)c1	inactive	inactive	inactive	inactive	inactive	–	13.6%	inactive	–	–	–
Oc1ccc(C2CNCc3sccc32)cc1O (stereo unspecified)	–	inactive	inactive	inactive	inactive	inactive	–	inactive	–	–	–
NC(=S)NCCC[C@H](N)C(=O)O	inactive	inactive	inactive	inactive	inactive	–	29.7%	inactive	–	–	–
CN(C)c1ccc(/C=C2\C(=O)Nc3ccccc32)cc1	inactive	inactive	inactive	inactive	inactive	inactive	–	–	–	–	–
CN1CCc2cc(NC(=O)Nc3cccnc3)ccc21	inactive	inactive	inactive	inactive	inactive	inactive	–	–	–	–	–
O=c1[nH]c2cc(Cl)c(Cl)cc2[nH]c1=O	inactive	inactive	inactive	inactive	inactive	inactive	–	–	–	–	–
O=C(/C=C/c1ccc(O)c(O)c1)OCCc1ccccc1	inactive	inactive	inactive	inactive	inactive	inactive	–	–	–	–	–
CN(C)CCC(c1ccc(Cl)cc1)c1ccccn1 (stereo unspecified)	–	inactive	inactive	inactive	inactive	inactive	–	inactive	inactive	-2.73%	–
O=C1NC(=O)/C(=C/c2ccc3nccnc3c2)S1	inactive	inactive	inactive	inactive	inactive	inactive	-5.45%	–	–	–	–
O=C(c1ccc(OCCCc2cnc[nH]2)cc1)C1CC1	inactive	inactive	inactive	inactive	inactive	inactive	42%	–	–	–	–
CCCCCC(O)c1cccc(OCc2ccc3ccccc3n2)c1 (stereo unspecified)	inactive	inactive	inactive	inactive	inactive	–	5.39%	inactive	–	–	–
CC[C@@H](C)[C@H]1O[C@]2(CC[C@H]1C)C[C@@H]1C[C@@H](CC=C(C)[C@@H](O[C@H]3C[C@H](OC)[C@@H](O[C@H]4C[C@H](OC)[C@@H](O)[C@H](C)O4)[C@H](C)O3)[C@@H](C)C=CC=C3CO[C@@H]4[C@H](O)C(C)=C[C@@H](C(=O)O1)[C@]34O)O2	inactive	–	–	inactive	inactive	inactive	–	–	–	–	2640 nM (active)

Structure (SMILES)	Potency [1]	Potency [2]	Potency [3]	outcome [4]	Potency [5]	Potency [6]	max response [7]	Potency [8]	Potency [9]	max response [10]	Potency [7]
CCc1c(C(=O)NCCc2ccc(N3CCCCC3)cc2)[nH]c2ccc(Cl)cc12	inactive	inactive	inactive	inactive	inactive	–	11.6%	inactive	–	–	–
Oc1cc(O)cc(/C=C/c2ccc(O)c(O)c2)c1	23900 nM (active)	inactive	–	inactive	inactive	–	42.8%	–	–	–	–
O=C(Nc1cccc(C(=O)Nc2ccc(S(=O)(=O)O)c3cc(S(=O)(=O)O)cc(S(=O)(=O)O)c23)c1)Nc1cccc(C(=O)Nc2ccc(S(=O)(=O)O)c3cc(S(=O)(=O)O)cc(S(=O)(=O)O)c23)c1	inactive	inactive	inactive	–	22400 nM (active)	–	-0.217%	inactive	–	–	–
CC(=O)N[C@H](C(=O)O)C(C)(C)SN=O	inactive	inactive	inactive	inactive	inactive	–	7.76%	inactive	–	–	–
COc1ccc(/C=C/C(=O)Nc2ccccc2C(=O)O)cc1OC	6750 nM (active)	inactive	–	inactive	inactive	inactive	46% and -4.4%	inactive	–	–	–
NC(=O)C(=O)O	–	inactive	inactive	inactive	inactive	inactive	24.1%	inactive	–	–	–
N.N.N.N.N.N.N.N.N.N.N.N.N.N.O.O.[Ru+4].[Ru+5].[Ru+5]	–	inactive	inactive	inactive	inactive	–	–	inactive	–	–	935 nM (active)
NC[C@@H]1O[C@H](C23CC4CC(CC(C4)C2)C3)Cc2c1ccc(O)c2O	–	inactive	inactive	inactive	inactive	inactive	–	inactive	–	–	1000 nM (active)
N.N.O=C(O)C1(C(=O)O)CCC1.[Pt]	–	inactive	inactive	inactive	inactive	inactive	-4.37%	inactive	–	–	–
CNC(=O)[C@H]1O[C@@H](n2cnc3c(NCc4cccc(I)c4)ncnc32)[C@H](O)[C@@H]1O	–	inactive	inactive	inactive	inactive	inactive	55.6%	inactive	–	–	–
NCCCCC(=O)O	–	inactive	inactive	inactive	inactive	inactive	12.2%	inactive	–	–	–
NO	–	inactive	inactive	inactive	inactive	inactive	-10.7%	inactive	–	–	–
CCCCC#Cc1nc(NC)c2ncn([C@@H]3O[C@H](CO)[C@@H](O)[C@H]3O)c2n1	–	inactive	inactive	inactive	inactive	inactive	34.4%	inactive	–	–	–
Nc1ncnc2c1ncn2[C@@H]1O[C@H](COP(=O)(O)CP(=O)(O)OP(=O)(O)O)[C@@H](O)[C@H]1O	–	inactive	inactive	inactive	inactive	inactive	13.9%	inactive	–	–	–
NC(=S)c1ccc[n+]([C@@H]2O[C@@H](COP(=O)([O-])OP(=O)(O)OC[C@H]3O[C@@H](n4cnc5c(N)ncnc54)[C@H](OP(=O)(O)O)[C@@H]3O)C(O)C2O)c1 (stereo partly specified)	–	inactive	inactive	inactive	inactive	–	5.56%	inactive	–	–	–
C=CC(C)=C[C@@]1(C)SC(=O)C(C)=C1O	–	inactive	inactive	inactive	inactive	–	15.5%	inactive	–	–	–
Cc1ccc(C(=O)O[C@H](C(=O)O)[C@@H](OC(=O)c2ccc(C)cc2)C(=O)O)cc1 (tested in a mixture with another compound)	–	inactive	inactive	inactive	inactive	inactive	-5.55%	inactive	–	–	–
N#C/C(=C\c1ccc(O)c(O)c1)C(=O)c1ccc(O)c(O)c1	–	inactive	inactive	inactive	inactive	inactive	10.5%	inactive	–	–	–
NCCCCCCCCCCN	–	inactive	inactive	inactive	inactive	inactive	2.17%	inactive	–	–	–

From PubChem BioAssay (NCATS)
